Among the data in PubChem BioAssay (NCATS) are outcome and Potency values, retold here.

Results filed as inconclusive are left out. Activity calls are given as the source filed them. Unless noted, the call rests on the fitted dose curve; in most records, active means well fitted curve in the direction sought with a large enough effect; inconclusive means small, poorly fitted or top-dose-only effect, or another doubt; inactive means no such curve, though single readings can be large; an effect the other way counts as inactive or inconclusive.

Assay [1] in a line: Cytometric Cell-Based qHTS for Inhibitors of the mTORC1 Signaling Pathway in MEF (Tsc2-/-, p53-/-) Cells (AID 2660).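 Further: percent of cells above a phospho-rpS6 to PI ratio cutoff in each well; series mostly up to about 38 µM.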 In a few lines:
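Cells are plated, treated with compound for 24 hrs at 37 degree Celsius, then fixed, blocked and immunostained for phospho-rpS6 Ser235/236. Propidium iodide counterstain follows. Per-well % positive cells is derived from the PI-normalized phospho-S6 signal.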

The nature of assay [2]: High Content Imaging Cell-Based qHTS for Inhibitors of the mTORC1 Signaling Pathway in MEF (Tsc2-/-, p53-/-) Cells (AID 2666).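 Further: percent of cells scored positive for phospho-rpS6 Ser235/236 immunostaining by imaging.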 In a few lines:
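Phospho-rpS6 (Ser235/236) immunofluorescence, normalized and scored as % positive cells using rapamycin and DMSO controls, was read in empty-vector Tsc2-/-, p53-/- MEFs after 24 h compound exposure at 37 C; propidium iodide counted cells.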

A short description of assay [3]: High Content Imaging Cell-Based qHTS for Inhibitors of the mTORC1 Signaling Pathway in MEF Cells (AID 2667).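 Further: Tsc2-/- p53-/- MEFs stably re-expressing wild-type Tsc2 exposed 24 h; series mostly up to about 38 µM.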 In a few lines: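 WT MEFs (Tsc2-/-, p53-/- re-expressing Tsc2), in DMEM + 10% FBS, were treated with compound for 24 h at 37 C. Cells were then fixed and stained for phospho-rpS6 Ser235/236 with propidium iodide as cell count. Values are % positive cells, with thresholds set against rapamycin-treated cells.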

Assay [4] can be described thus: Cytometry Cell-Based qHTS for Inhibitors of the mTORC1 Signaling Pathway in MEF cells (AID 2668).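 Further: Tsc2-/- p53-/- mouse embryonic fibroblasts stably re-expressing wild-type Tsc2; percent cells positive for phospho-rpS6 Ser235/236 relative to propidium iodide stain; series mostly up to about 38 µM.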 In a few lines:
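Read-out: phospho-rpS6 Ser235/236 immunofluorescence normalized to propidium iodide intensity, scored as % active cells against a rapamycin (7.5 nM) threshold. Cells: Tsc2-/-, p53-/- MEFs stably expressing WT Tsc2, compound-treated 24 hrs at 37 degree Celsius.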

Assay [5] can be described thus: Validation screen for small molecules that induce DNA re-replication in MCF 10A normal breast cells (AID 463097). Further: nearly all actives have a fitted effect of over 60% in size. Further: potency means the concentration at half of the fitted maximal effect. In a few lines:
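250 MCF 10A cells/well; compound pin-transferred; 48 hr, 37 C, 5% CO2; Hoechst 40 min; imaged 405/500-530 nm. Hits = more high-intensity nuclei.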

The target in assay [6] is Ubiquitin carboxyl-terminal hydrolase 2 (Homo sapiens) (UniProt O75604). As to the kind of experiment: qHTS Validation Assay for Inhibitors of Ubiquitin-specific Protease USP2a Using CHOP2 as the Reporter (AID 463106). In outline: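 USP2 core (10 nM final) was preincubated with compound 30 min at RT in pH 8.0 Tris/CaCl2/beta-ME/CHAPS buffer. Ub-CHOP2 and reporter substrate (25 nM final each) were then added, with fluorescence (Ex 485/Em 531) read after 60 min. Data were normalized to NEM full inhibition and fitted to concentration-response curves.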

The target of assay [7] is DNA polymerase III PolC-type (Bacillus subtilis (strain 168)) (UniProt P13267). The assay can be described thus: qHTS Validation Assay for the Inhibitors of DNA Replication in Gram-Positive Bacteria (AID 485295).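 Further: reconstituted holoenzyme with PolC plus beta clamp SSB and primase; PicoGreen fluorescence of double-stranded DNA made on primed circular M13 template; series mostly up to about 57 µM.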 In outline:
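PicoGreen fluorescence (ex 480–485/em 535–540 nm) reports dsDNA synthesized on ssM13Gori template with dNTPs/NTPs. Enzyme: holoenzyme rebuilt from purified PolC, beta subunit, SSB and primase. Compound preincubated before substrate addition; RT throughout.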

Assay [8] concerns the target Tumor susceptibility gene 101 protein (Homo sapiens) (UniProt Q99816). The assay can be described thus: qHTS Validation Assay for Iinhibitors of HIV-1 Budding by Blocking the Interaction of PTAP/TSG101 (AID 485342; calls by dose curve). In a few lines:
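FP read-out: FITC-PTAP peptide, 50 nM final, binding Tsg101 binding domain, 10 uM final; 20 min r.t.; 10 mM HEPES pH 7.5, 0.15 M NaCl, 0.01% Tween 20, 3 mM EDTA, 0.1 mM TCEP.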

The nature of assay [9]: qHTS Validation Assay to Find Inhibitors of Chronic Active B-Cell Receptor Signaling (AID 485345; active means well fitted curve in the direction sought with a large enough effect in the main read-out, with a control signal flat, not every such curve was filed as active). In outline:
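TMD8 ABC-DLBCL cells stably carrying doxycycline-inducible IkappaBalpha–green luciferase fusion plus unfused red luciferase; compounds 46 uM to 3 nM, 4 h at 37C with doxycycline. Corrected green/red luminescence ratio normalized to 10 uM MG-132 and basal cell wells; curves fitted.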

DNA polymerase III PolC-type (Bacillus subtilis (strain 168)), sequence (P13267 whole entry, looked up): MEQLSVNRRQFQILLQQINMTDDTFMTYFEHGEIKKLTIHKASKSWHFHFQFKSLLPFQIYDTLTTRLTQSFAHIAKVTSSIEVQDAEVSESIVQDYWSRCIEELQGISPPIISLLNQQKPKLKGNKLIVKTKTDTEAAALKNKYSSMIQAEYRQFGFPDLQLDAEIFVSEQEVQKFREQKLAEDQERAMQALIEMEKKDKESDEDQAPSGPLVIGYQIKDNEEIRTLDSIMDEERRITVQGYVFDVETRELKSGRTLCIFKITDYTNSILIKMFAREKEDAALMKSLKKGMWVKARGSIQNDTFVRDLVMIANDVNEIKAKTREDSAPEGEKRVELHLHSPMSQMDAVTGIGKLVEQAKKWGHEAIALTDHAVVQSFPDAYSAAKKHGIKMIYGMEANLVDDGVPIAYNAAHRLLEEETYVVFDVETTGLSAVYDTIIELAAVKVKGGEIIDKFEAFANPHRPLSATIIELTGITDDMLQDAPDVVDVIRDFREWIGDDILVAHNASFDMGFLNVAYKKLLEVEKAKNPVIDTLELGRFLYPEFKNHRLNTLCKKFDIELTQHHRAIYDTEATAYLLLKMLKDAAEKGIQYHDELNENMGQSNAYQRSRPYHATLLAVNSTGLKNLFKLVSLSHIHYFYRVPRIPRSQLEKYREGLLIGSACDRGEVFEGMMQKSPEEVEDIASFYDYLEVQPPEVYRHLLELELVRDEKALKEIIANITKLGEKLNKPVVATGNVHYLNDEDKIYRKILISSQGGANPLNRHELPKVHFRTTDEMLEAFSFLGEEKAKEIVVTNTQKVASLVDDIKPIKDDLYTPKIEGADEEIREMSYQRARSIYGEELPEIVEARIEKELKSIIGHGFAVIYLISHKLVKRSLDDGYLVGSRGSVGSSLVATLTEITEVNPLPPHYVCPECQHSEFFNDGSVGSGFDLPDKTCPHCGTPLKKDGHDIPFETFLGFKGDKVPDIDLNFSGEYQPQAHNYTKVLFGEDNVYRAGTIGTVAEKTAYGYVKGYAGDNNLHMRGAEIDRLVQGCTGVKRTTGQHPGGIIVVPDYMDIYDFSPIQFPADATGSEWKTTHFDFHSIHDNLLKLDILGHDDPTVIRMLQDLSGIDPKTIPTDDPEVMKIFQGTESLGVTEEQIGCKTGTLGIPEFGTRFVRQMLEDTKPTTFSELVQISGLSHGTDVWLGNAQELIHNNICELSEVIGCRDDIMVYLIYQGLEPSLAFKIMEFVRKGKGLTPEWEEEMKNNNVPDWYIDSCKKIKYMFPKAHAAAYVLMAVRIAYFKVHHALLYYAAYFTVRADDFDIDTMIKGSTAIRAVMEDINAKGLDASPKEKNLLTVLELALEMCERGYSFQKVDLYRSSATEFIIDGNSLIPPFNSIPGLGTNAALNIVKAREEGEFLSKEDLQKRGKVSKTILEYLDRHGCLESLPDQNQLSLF
Tumor susceptibility gene 101 protein (Homo sapiens), sequence (Q99816 whole entry, looked up, the tested form may be a part): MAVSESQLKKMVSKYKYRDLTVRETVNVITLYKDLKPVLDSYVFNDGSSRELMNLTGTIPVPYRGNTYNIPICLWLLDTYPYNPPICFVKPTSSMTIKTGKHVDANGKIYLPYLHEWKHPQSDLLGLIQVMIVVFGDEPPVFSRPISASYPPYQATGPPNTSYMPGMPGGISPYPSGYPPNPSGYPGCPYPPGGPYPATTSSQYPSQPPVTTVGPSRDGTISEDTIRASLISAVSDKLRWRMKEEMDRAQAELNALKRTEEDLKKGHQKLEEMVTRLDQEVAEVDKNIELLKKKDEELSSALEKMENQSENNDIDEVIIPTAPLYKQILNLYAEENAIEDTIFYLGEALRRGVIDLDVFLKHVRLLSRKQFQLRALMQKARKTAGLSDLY
Ubiquitin carboxyl-terminal hydrolase 2 (Homo sapiens), sequence (O75604 whole entry, looked up): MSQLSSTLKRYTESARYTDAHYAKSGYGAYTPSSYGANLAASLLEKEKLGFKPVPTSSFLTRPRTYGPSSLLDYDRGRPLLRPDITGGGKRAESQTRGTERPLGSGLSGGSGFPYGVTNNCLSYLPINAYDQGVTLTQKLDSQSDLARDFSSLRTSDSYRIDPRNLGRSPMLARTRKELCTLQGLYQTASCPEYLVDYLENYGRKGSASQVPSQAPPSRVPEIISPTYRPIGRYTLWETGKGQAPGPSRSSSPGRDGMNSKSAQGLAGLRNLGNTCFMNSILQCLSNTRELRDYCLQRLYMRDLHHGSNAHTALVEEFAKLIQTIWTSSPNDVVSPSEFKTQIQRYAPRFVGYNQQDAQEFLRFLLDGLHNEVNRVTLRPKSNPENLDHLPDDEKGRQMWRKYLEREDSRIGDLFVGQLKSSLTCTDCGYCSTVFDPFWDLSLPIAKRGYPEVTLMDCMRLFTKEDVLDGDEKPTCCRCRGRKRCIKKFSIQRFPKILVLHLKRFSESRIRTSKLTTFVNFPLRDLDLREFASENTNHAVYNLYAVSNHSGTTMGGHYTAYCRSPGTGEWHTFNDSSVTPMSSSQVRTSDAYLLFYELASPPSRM

With `COc1ccccc1N1CCN(CCN(C(=O)c2ccc(F)cc2)c2ccccn2)CC1`, the molecule was classed as inactive in assay [1], in assay [8] and in assay [9]. The Potency entry in [2], in [3], in assay [4], in [5], in [6] and in [7] was “inactive” each time.
With `Cc1ccc2c(c1)C(N1CCN(C)CC1)=Nc1cccnc1N2`, the molecule was classed as inactive in assay [1] and in [8]. For the same molecule, the Potency entry in assay [2], in assay [3], in assay [4], in assay [5], in [6] and in assay [7] was “inactive” throughout.
Turning to `CCC(=O)N1CCN(C(=O)c2ccccc2)CC1`, the result in [1], in [8] and in [9] was inactive. Further, the Potency result in [2], in [3], in [4], in assay [5], in assay [6] and in assay [7] was “inactive” in each case.
As to `CCCCS(=N)(=O)CC[C@H](N)C(=O)O` (stereo partly specified), the molecule was called inactive in assay [1], in assay [8] and in assay [9]. In addition, the Potency entry in assay [2], in assay [3], in [4], in [5], in assay [6] and in assay [7] was “inactive” throughout.
For the molecule `COc1cc(C(O)CO)ccc1O` (stereo unspecified), the call in [1], in assay [8] and in [9] was inactive. The Potency entry in [2], in assay [3], in assay [4], in assay [5], in [6] and in assay [7] was “inactive” each time.
For `c1ccc2nc(C3=NCCN3)ccc2c1`, the result in assay [1], in assay [8] and in assay [9] was inactive. In addition, the Potency entry in [2], in [3], in [4], in assay [5], in [6] and in assay [7] was “inactive” throughout.
In the case of `O=C(O)C1CCNCC1`, the molecule was classed as inactive in assay [1], in [8] and in assay [9]. The Potency entry in assay [2], in [3], in [4], in assay [5], in [6] and in [7] was “inactive” in each case.
With `C#CCn1c(=O)c2c(ncn2C)n(C)c1=O`, the molecule was called inactive in assay [1] and in [8]. In addition, the Potency result in assay [2], in assay [3], in assay [4], in assay [5], in assay [6] and in [7] was “inactive” throughout.
As for `N=S(=O)(O)Cc1noc2ccccc12`, the molecule was classed as inactive in assay [1], in assay [8] and in assay [9]. The Potency entry in [2], in [3], in assay [4], in [5], in [6] and in assay [7] was “inactive” throughout.
In the case of `CCN(CC)CCOC(=O)c1cc(Cl)c(N)cc1OC`, the result in assay [1], in assay [8] and in [9] was inactive. Further, the Potency entry in assay [2], in [3], in assay [4], in [5], in [6] and in assay [7] was “inactive” in each case.
`O=c1[nH]ccc2c(O)cccc12`: the call in assay [1], in assay [8] and in assay [9] was inactive. In addition, the Potency result in assay [2], in assay [3], in assay [4], in assay [5], in assay [6] and in assay [7] was “inactive” throughout.
As to `CC(=O)NCCc1c[nH]c2ccc(O)cc12`, the molecule was classed as inactive in assay [1], in [8] and in assay [9]. Besides, the Potency result in assay [2], in assay [3], in assay [4], in [5], in assay [6] and in assay [7] was “inactive” in each case.
As for `COc1cc(C(O)C(=O)O)ccc1O` (stereo unspecified), the outcome in [1], in assay [8] and in assay [9] was inactive. In addition, the Potency entry in assay [2], in assay [3], in [4], in [5], in assay [6] and in assay [7] was “inactive” in each case.
For `O=c1[nH]c2ccccc2c2ccccc12`, the molecule was called inactive in assay [1] and in [8]. The Potency result in assay [2], in assay [3], in [4], in assay [5], in assay [6] and in assay [7] was “inactive” each time.
As for `Nc1ccc(N2C(=O)c3ccccc3C2=O)c(Cl)c1`, the result in [1], in [8] and in assay [9] was inactive. The Potency result in assay [2], in [3], in [4], in assay [5], in assay [6] and in assay [7] was “inactive” each time.
With `NC(=O)c1ccccc1`, the molecule was called inactive in assay [1], in assay [8] and in [9]. Further, the Potency entry in [2], in assay [3], in assay [4], in assay [5], in [6] and in assay [7] was “inactive” throughout.
As to `CC[C@H](NC(=O)c1c(C)c(-c2ccccc2)nc2ccccc12)c1ccccc1`, the result in [1], in assay [8] and in assay [9] was inactive. In addition, the Potency entry in [2], in [3], in assay [4], in assay [5], in assay [6] and in [7] was “inactive” in each case.
In the case of `Cn1cc(C(=O)OCC2CCN(CCNS(C)(=O)=O)CC2)c2ccccc21`, the molecule was called inactive in assay [1], in assay [8] and in assay [9]. Also, the Potency entry in [2], in [3], in [4], in assay [5], in assay [6] and in assay [7] was “inactive” in each case.
Consider `NOCC(=O)O`, for which the call in [1], in [8] and in [9] was inactive. The Potency entry in assay [2], in assay [3], in assay [4], in assay [5], in assay [6] and in [7] was “inactive” throughout.
As to `CC1=C(C(=O)O)N2C(=O)[C@@H](NC(=O)C(N)C3=CCC=CC3)[C@H]2SC1` (stereo partly specified), the molecule was classed as inactive in [1], in [8] and in assay [9]. The Potency entry in [2], in [3], in assay [4], in assay [5], in assay [6] and in assay [7] was “inactive” each time.
With `NCCCNCCCCNCCCN`, the result in assay [1], in assay [8] and in [9] was inactive. In addition, the Potency result in [2], in assay [3], in assay [4], in [5], in assay [6] and in [7] was “inactive” throughout.
For the molecule `Cn1ccnc1`, the result in assay [1], in assay [8] and in assay [9] was inactive. Moreover, the Potency result in assay [2], in assay [3], in assay [4], in [5], in assay [6] and in assay [7] was “inactive” in each case.
Turning to `CC(=O)/C(C)=N/O`, the outcome in [1], in assay [8] and in [9] was inactive. Moreover, the Potency entry in assay [2], in [3], in assay [4], in assay [5], in [6] and in assay [7] was “inactive” each time.
As for `Fc1ccc(CN(C2=NCCN2)c2c(Cl)cccc2Cl)cc1`, the result in assay [1], in assay [8] and in assay [9] was inactive. Also, the Potency result in [2], in [3], in assay [4], in assay [5], in assay [6] and in assay [7] was “inactive” each time.
`CCN1C(=O)C=CC1=O`: the result in assay [1], in assay [8] and in assay [9] was inactive. Besides, the Potency result in [2], in assay [3], in assay [4], in assay [6] and in assay [7] was “inactive” throughout. Further, in assay [5], the Potency was 20 µM (active).
As for `O=C(O)C1CCCNC1` (stereo unspecified), the molecule was classed as inactive in [1], in assay [8] and in assay [9]. The Potency result in assay [2], in assay [3], in [4], in assay [5], in [6] and in [7] was “inactive” each time.
